The values below come from PubChem BioAssay (NCI).

Structures are written as SMILES. Several values for one entry are separate records, joined by “and”; a condition that tells them apart may be missing. Identical values can stand only once. This is part of a sample that, as a whole, favours compounds with a hit. Of some 83,000 tested, about 20% had one in any assay.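 The endpoint reported here, percent growth, reads 100 for growth as untreated, 0 for no net growth and -100 for all cells dead.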 Values without a mark were called inactive. Activity calls are given as the source filed them. The calls were made as follows: active = growth percent below 10; inactive = the rest.

The subject of the test is HL-60(TB) leukemia. In words: NCI-60 one-dose screen, 48 h (100 = growth as untreated, 0 = no growth, -100 = all killed). The settings on record: 10 µM unless noted.

Turning to `CCOc1ccccc1/C=N\N=C(\N)N/N=C/c1ccccc1OCC`, the growth is -7.32% (active).
Regarding `Clc1nc(Cl)c2ncn(C/C=C/Cn3cnc4c(Cl)nc(Cl)nc43)c2n1`, the growth is -2.68% (active).
To `O=S(=O)(NC1c2ccccc2Oc2ccccc21)c1ccccc1` belongs 86.5%.
With `Cc1cc(Nc2ccc(Cl)c(Cl)c2)nc(N)n1`, the growth was 62.7%.
To `CCOC(=O)c1sc(-c2ccc(OS(=O)(=O)c3ccc(Br)s3)c(C=O)c2)nc1C` belongs 20%.
Under `O=C(c1ccc(Cl)cc1Cl)N1CCOCC1` stands 105%.
On to `CCOC(=O)c1cnc2c(OC)ccc(OC)c2c1Cl`, for which the growth was 127%.
With `O=C1c2c(O)ccc(O)c2C(=O)c2c(NCCNCCO)ccc(NCCNCCO)c21`, the growth is -28.5% (active) and -59.5% (active).
On to `Cc1cnc(N)nc1OCCNC(=O)c1cccc(-c2ccc(S(=O)(=O)Nc3ccc4c(c3)N(C(=O)C3CC3)CCC4)cc2)c1`, for which the growth is 43.3%.
On to `O=C(NCc1cccnc1)c1ccc([N+](=O)[O-])o1`, for which the growth was 9.68% (active).
Under `CC1=C(CC(=O)c2cccc([N+](=O)[O-])c2)C(=O)c2ccccc2C1=O` stands 1.83% (active); under `Cc1cccc(Cl)c1NC(=O)c1ccc2nc(NC(=O)NC3CC(C)(C)NC(C)(C)C3)sc2c1`, 110%.
As for `CCN1CCN(C(=O)[C@]23CCC(C)(C)C[C@@H]2C2=CC[C@@H]4[C@@]5(C)CCC(=O)C(C)(C)[C@@H]5CC[C@@]4(C)[C@]2(C)CC3)CC1`, the growth is -35.8% (active).
Regarding `Cc1nc(Nc2n[nH]c3c2CN(C(=O)N[C@H](CN(C)C)c2ccccc2)C3(C)C)c2sccc2n1`, the growth was -30.6% (active).
In the case of `COC(=O)CC[C@@H]1O[C@@H](c2cccc(C(F)(F)F)c2)[C@@H](O)[C@H]1O`, the growth was 105%.
`NC(=O)c1cccc(-n2ccc3cc(NC(=O)Nc4ccc(Cl)c(C(F)(F)F)c4)ccc32)n1`: the growth was 99.3%.
Under `CC(=O)Nc1ccc2c(c1)Cc1cc(F)ccc1-2` stands 66.8%; under `O=C1c2ccccc2C(=O)c2c1oc1c2c(=O)[nH]c2ccc(Cl)cc21`, 94.5%.
To `NC(Cc1ccc(O)cc1)C(=O)N/N=C/c1ccccc1O` (stereo not drawn) belongs 93.7%.
To `CCCCC(N)(C(=O)O)C1CCCC1` (stereo not drawn) belongs 132%; to `CCN(CC)CCCNc1cccc2c(SCc3ccccc3)ccnc12`, -67.5% (active).
For the compound `COc1nc2c(cc1S(=O)(=O)c1ccccc1)CCc1c-2cnn1-c1ccccc1Cl`, the growth was 39.9%.
Regarding `CC(C)OCc1cc(CN2CCN(c3cccc(Cl)c3)CC2)c(O)c2ncccc12`, the growth is -46% (active).
To `Clc1cnc(Nc2ccc(OCCN3CCCC3)cc2)nc1NCc1ccco1` belongs -26.5% (active).
With `O=c1oc2ccc(Cl)cc2c(=O)n1-c1cc(C(F)(F)F)cc(C(F)(F)F)c1`, the growth was -20.6% (active).
With `Fc1ccc(Nc2nc(NCCNc3ccnc4cc(Cl)ccc34)nc(N3CCOCC3)n2)cc1`, the growth was -6.82% (active).
Under `Cc1onc(-c2ccccc2)c1C(=O)N/N=C/c1cc(Cl)cc(Cl)c1O` stands 15.7%; under `Cc1nnc(/N=C2\NC(=O)/C(=C/c3ccc(N(C)C)cc3)S2)s1`, 99.6%.
Under `COc1cc(NC(C)CCCN)c2nccc(C)c2c1OC` (stereo not drawn) stands -3.41% (active); under `COc1ccc(C(=O)N2N=C(c3ccc(F)cc3)CC2c2cn(-c3ccccc3)nc2-c2ccccc2)cc1` (stereo not drawn), 32.5%; under `Nc1n[nH]c2cccc(C#Cc3cccc(C(=O)Nc4cc(C(F)(F)F)cc(C(F)(F)F)c4)c3)c12`, 39.7%.
Turning to `O=S(=O)(Nc1ccc(Cl)cc1)c1ccc(-c2cnc(C3CC3)o2)cc1`, the growth is -36.7% (active).
Regarding `O=S(=O)(NCCNc1nccc(-c2c(-c3cccc(F)c3)nc3occn23)n1)c1cccc2ccccc12`, the growth was 51.9%.
Under `O=C(NCCCN1CCOCC1)c1cccc(N2C(=O)/C(=C/c3ccc(F)cc3)SC2=S)c1` stands 99.6%; under `O=C(Nc1ccc(CN2CCc3nc4cc(O)c(O)cc4cc32)cc1)c1ccc(Cl)c(Cl)c1`, 114%.
To `CC(C)(C)OC(=O)N1CCc2c(sc3ncnc(N/N=C/c4cccc(Br)c4)c23)C1` belongs 71.8%.
As for `CCc1ccccc1-n1c(-c2ccc(Cl)cc2)cc(-c2ccc(Cl)cc2)c(C#N)c1=O`, the growth was 82.7%.
As for `CC(C)c1cc(CNc2nc(Nc3cc(C4CC4)[nH]n3)cc(N3CCN(C)CC3)n2)on1`, the growth is -32.9% (active).
